In all, about 150,000 compounds went through this assay and about 6,500 (4.3%) were called active. About 12% were inconclusive and are not listed. Shown is part of a subset that was picked to be rich in actives. A number with no mark means an inactive call. Calls come from the whole dose curve; as a rule, active = well fitted inhibition curve with a large enough effect (not every such curve was filed as active); inconclusive = small, poorly fitted or top-dose-only effect, or another doubt; inactive = no such curve, though single readings can be large or run the other way.
% is set by controls: 0 for no effect and ±100 for the full control effect; potency is the fitted concentration of half-maximal effect.

Chain of 15-hydroxyprostaglandin dehydrogenase [NAD(+)] (Homo sapiens) (P15428 whole entry, looked up): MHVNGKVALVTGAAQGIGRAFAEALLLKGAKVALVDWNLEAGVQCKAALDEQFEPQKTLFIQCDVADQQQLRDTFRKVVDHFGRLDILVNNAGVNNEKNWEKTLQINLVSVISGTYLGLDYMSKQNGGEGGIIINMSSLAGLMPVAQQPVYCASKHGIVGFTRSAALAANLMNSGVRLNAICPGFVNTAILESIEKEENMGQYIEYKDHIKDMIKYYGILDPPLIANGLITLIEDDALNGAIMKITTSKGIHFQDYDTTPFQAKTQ

This assay deals with 15-hydroxyprostaglandin dehydrogenase [NAD(+)] (Homo sapiens) (UniProt P15428). The assay is described as follows: qHTS Assay for Inhibitors of HPGD (15-Hydroxyprostaglandin Dehydrogenase). The following applies: purified HPGD, NADH fluorescence kinetic, PGE2 substrate; activity change, negative = inhibition: hits give low values. In a few lines:
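20 nM HPGD preincubated 15 min at room temperature with compound in 50 mM Tris-HCl pH 8, 0.01% Tween 20. Started with 1 mM NAD+ and 30 uM prostaglandin E2; NADH fluorescence (360/450 nm) read 5 times over 30-s intervals, last minus first.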
In the case of `COCCNC(=O)COc1ccccc1C`, the activity change, negative = inhibition was -18.6%.
The same measure, in the same setting: the value for `CCOC(=O)CSc1nc2c(c(=O)n(C)c(=O)n2C)n1Cc1ccccc1F` was -4.76%; that for `CCC(CC)NC(=O)/C=C/c1cccc([N+](=O)[O-])c1` was -13.1%.
In the case of `Cc1c(NS(=O)(=O)c2ccc(NC3CCCC3)c([N+](=O)[O-])c2)c(=O)n(-c2ccccc2)n1C`, the activity change, negative = inhibition was -7.49%.
For the molecule `Cc1ccccc1CN(c1ccc(C(=O)NCC2CCCO2)cc1)S(C)(=O)=O` (stereo not given), the activity change, negative = inhibition is -4.02%.
Still for that read-out and setting: the same measure for `O=C1C2C3C=CC(C4CC34)C2C(=O)N1c1nccs1` (stereo not given): -6.02%; for `Cn1cnc([N+](=O)[O-])c1Nc1ccccc1O`: -2.73%.
Take `CC1(c2ccccc2)CC(C)(C)N(C(=O)c2cc([N+](=O)[O-])cc([N+](=O)[O-])c2)c2ccccc21` (stereo not given): the activity change, negative = inhibition was -4.13%.
For the molecule `COc1ccc(CN(C(=O)CSc2nnc(-c3ccc(OC)c(OC)c3)o2)c2ccc(F)cc2)cc1`, the Potency is 14.1 µM (active).
For `S=c1[nH]nc(-c2ccco2)n1/N=C/c1ccc(Br)s1`, the Potency is 2.82 µM (active).
With `COc1ccc(OCC(=O)N2CCOCC2)cc1`, the activity change, negative = inhibition is 4.8%.
Same read-out and setting: the same measure for `CCOC(=O)Cc1csc(NC(=O)CSc2ccc(Br)cc2)n1`: -1.05%.
With `CC(C)OC(=O)c1sc2nc3c(cc2c1N)C(=O)CCC3`, the Potency is 28.2 µM (active).
Consider `CCc1c(C)nc(N2CCN(Cc3ccccc3)CC2)[nH]c1=O`, for which the activity change, negative = inhibition was -6.13%.
`C/C(=N/NC(=O)c1ccc(Br)o1)c1ccc(C)o1`: the activity change, negative = inhibition was -27.2%.
On to `Cc1cc(N2CCOCC2)nc(-c2ccc(Br)cc2)n1`, for which the activity change, negative = inhibition is -7.33%.
The same measure, in the same setting: the value for `CN1CCN(c2ccc(S(=O)(=O)N3CCCCC3)cc2NC(=O)Cc2ccccc2F)CC1` was 3.83%; that for `O=C(CSc1nnc(-c2cccnc2)n1CCc1ccccc1)NCc1ccccc1` was -12.6%.
With `O=C(CSc1ccc2nnc(-c3ccccc3)n2n1)N1CCCc2ccccc21`, the activity change, negative = inhibition was -22.3%.
As for `O=[N+]([O-])c1ccccc1/C=N/n1c(COc2ccccc2)n[nH]c1=S`, the Potency was 7.08 µM (active).
Regarding `COC(=O)c1sc(=S)n(-c2ccccc2)c1N`, the Potency was 14.1 µM (active).
On to `COc1cccc(NC(=S)NCCCN2CCOCC2)c1`, for which the activity change, negative = inhibition is -6.46%.
In the case of `O=C(/C(=C/c1cccc(Cl)c1)c1nc2ccccc2[nH]1)c1ccccc1`, the activity change, negative = inhibition is -17.6%.
The same measure, in the same setting: the value for `CCOC(=O)C1=C(C)OC(N)=C(C#N)C1c1cncc(-c2ccc(F)cc2)c1` (stereo not given) was -9.79%.
With `CC(NC(=O)c1ccc(Cl)cc1)C(=O)N1CCCCC1` (stereo not given), the activity change, negative = inhibition is -4.27%.
Still for that read-out and setting: the same measure for `CONc1nc2nonc2nc1NOC`: -6.28%.
`CCCCOc1ccc(C(=O)NCC(=O)OCC(=O)N2CCN(S(=O)(=O)c3ccc(C)cc3C)CC2)cc1`: the activity change, negative = inhibition is -0.54%.
For the molecule `O=C(Nc1ccccc1)c1cccnc1Nc1ccccc1`, the activity change, negative = inhibition is -10.1%.
With `Cc1ccc(OCCCC(=O)N2CCOCC2)c(C)c1`, the Potency is 20 µM (active).
As for `Cc1ccc(N/N=C2\COC(C)(C)CC2=O)cc1`, the activity change, negative = inhibition was -19.3%.
Same read-out and setting: the value for `COc1ccc(O)c(C(=O)c2cnc3onc(C(C)C)c3c2)c1` was -14.6%.
With `N#Cc1ccc(N2Cc3ccccc3/C2=N/C(=O)Nc2ccc(Cl)cc2)cc1`, the activity change, negative = inhibition was -24.3%.
The same measure, in the same setting: the value for `O=C(NNC(=S)Nc1ccc(Br)cc1Cl)c1ccco1` was -15.2%; that for `COc1ccc(C)cc1NC(=O)C(OC(=O)c1cccc(S(=O)(=O)N(C)c2ccccc2)c1)c1ccccc1` (stereo not given) was -17.6%.
As for `COc1cccc(/C=N/NC(=O)c2[nH]nc3c2CCc2ccccc2-3)c1O`, the Potency was 35.5 µM (active).
On to `Cn1ncc(Br)c1C(=O)NCc1cccs1`, for which the Potency was 15.8 µM (active).
With `O=C(Nc1ccc(Cl)cc1)c1ccsn1`, the activity change, negative = inhibition is -18.4%.
The same measure, in the same setting: the value for `Cc1cccc(N2C(=O)C3C(c4ccccc4)OC4(C(=O)c5ccccc5C4=O)C3C2=O)c1` (stereo not given) was -4.94%; that for `Cc1cc(OCCCC(=O)NCCN2C(=O)S/C(=C\c3cccnc3)C2=O)ccc1Cl` was -5.63%.
Same read-out and setting: the same measure for `Cc1ccccc1NC(=S)N(CCCN1CCOCC1)Cc1cccs1`: 8.96%.
Consider `CCc1c(C)sc(NC(=O)c2cccs2)c1C(N)=O`, for which the Potency was 8.91 µM (active).
Consider `C=CCn1c(CSc2nc3ccccc3s2)nnc1SCC(=O)NCc1ccco1`, for which the Potency was 17.8 µM (active).
Take `CCCCNC(=O)CSc1nc2ccc(NC(=O)CSc3nnc(N)s3)cc2s1`: the Potency is 5.01 µM (active).
Regarding `CCc1c(C)n([O-])c2c([n+]1=O)CCCCC2`, the activity change, negative = inhibition was -4.11%.
Same read-out and setting: the value for `Cc1ccc(NC(=S)NC(=O)/C=C/c2ccc(Cl)cc2)cc1` was -18.9%; that for `C=CCN(CC=C)S(=O)(=O)c1ccc(C(=O)Nc2nc3c(s2)CCc2ccccc2-3)cc1` was -28.8%.
In the case of `CCc1nnc(NC(=O)c2cccs2)s1`, the activity change, negative = inhibition was -9.46%.
Consider `Cc1ccc(-n2c(N)c(C(=O)N3CCOCC3)sc2=S)c(C)c1`, for which the Potency is 7.94 µM (active).
Take `CCN(CC)C(=O)CSc1nnc(-c2cccc(OC)c2)o1`: the activity change, negative = inhibition is -11.1%.
Take `COc1ccc(Br)cc1C(=O)Nc1cccc(C)c1C`: the activity change, negative = inhibition was -28.1%.
The same measure, in the same setting: the value for `CC(=O)Nc1cccc(/C(C)=N/NC(=O)c2ccccc2Cl)c1` was -5.88%.
On the same count and under the same terms, the value for `O=C(NC1CCCCC1)c1cc([N+](=O)[O-])ccc1N1CCOCC1` was -0.536%; that for `COc1ccc(C2NC(=S)NC3=C2CCc2ccccc23)cc1OC` (stereo not given) was -17.9%.
As to `COc1ccc(CNC(=O)CCCn2nc(C)c([N+](=O)[O-])c2C)cc1`, the activity change, negative = inhibition was -13.5%.
As for `COc1cc(/C=C/C(=O)N2c3ccccc3Sc3ccc(C(F)(F)F)cc32)cc(OC)c1OC`, the activity change, negative = inhibition is -14.1%.
As for `COc1cc(NS(=O)(=O)c2ccccc2)ccc1-n1nc(C)cc1C`, the activity change, negative = inhibition is -3.88%.
Still for that read-out and setting: the same measure for `COC(=O)N1C(/C=C/C=C/c2ccc(OC)cc2)=Cc2ccccc2C1CC(C)=O` (stereo not given): -15%; for `O=C(CSc1nnc(-c2ccncc2)o1)NCc1ccc(Cl)cc1`: -1.7%.
For `CCn1c(SCC(=O)NCC2CCCO2)nc2cc(S(=O)(=O)N3CCCCC3)ccc21` (stereo not given), the activity change, negative = inhibition is -12.7%.
`O=C1CC(Sc2ncn[nH]2)C(=O)N1c1ccccc1` (stereo not given): the Potency was 12.6 µM (active).
Consider `Nc1nc(NC(=O)/C=C/c2ccccc2)nn1-c1ccccc1`, for which the activity change, negative = inhibition is -3.01%.
For `Cc1nn(Cc2ccccc2)c(C)c1C(=O)NCCN1C(=O)S/C(=C\c2ccc(F)cc2)C1=O`, the activity change, negative = inhibition was -19.6%.
In the case of `Cc1ccc(NC(=O)O[C@@H]2C(=O)c3cc(Br)ccc3O[C@H]2c2ccc3c(c2)OCO3)cc1Br`, the activity change, negative = inhibition was -8.38%.
On the same count and under the same terms, the value for `COc1ccc(OC(C)C(=O)NCCc2nc3ccccc3[nH]2)cc1` (stereo not given) was -0.239%.
Turning to `CC(C)(C)c1nc(NCC2CCCO2)c2nnn(Cc3ccccc3)c2n1` (stereo not given), the activity change, negative = inhibition is -9.49%.
Take `O=C(c1ccc(S(=O)(=O)N2CCOCC2)cc1)N1CCN(c2ccccc2)CC1`: the activity change, negative = inhibition is -5.22%.
Consider `CCCC/S(C)=N/S(=O)(=O)c1ccc(C)cc1` (stereo not given), for which the activity change, negative = inhibition is 1.3%.
`CCOC(=O)C1CCCN(C(=O)C2CCN(c3nnc(-n4cccc4)s3)CC2)C1` (stereo not given): the activity change, negative = inhibition was -22.6%.
Same read-out and setting: the value for `C[C@H]1Cc2c(COc3ccccc3)nc3c(c2CO1)CN(C(=O)Nc1cccc(C#N)c1)CC3` was 0.277%; that for `COc1cccc(NC(=S)NCc2ccccn2)c1` was -28.2%.
On the same count and under the same terms, the value for `CSc1ccccc1C(=O)Nc1cccc(C(C)=O)c1` was -4.99%.
Turning to `CCOc1cc(/C=N/O)cc(Br)c1OC`, the activity change, negative = inhibition is -21.3%.
The same measure, in the same setting: the same measure for `O=C(CNS(=O)(=O)c1ccccc1)NCC(=O)OCc1ccccc1F`: 0.393%; for `COC(=O)c1ccc(NC(=O)CSc2nnc(CNc3ccc(OC)cc3)n2C)cc1`: -6.05%.
With `O=C(N/N=C\c1ccc(Br)cc1)c1ccc(Cn2cccn2)o1`, the activity change, negative = inhibition was -5.99%.
As to `O=C(COC(=O)c1cc(-c2cccs2)nn1-c1ccccc1)Nc1cc([N+](=O)[O-])ccc1Cl`, the activity change, negative = inhibition was -0.873%.
Still for that read-out and setting: the value for `Cc1cccc2cc(CN(C(=O)c3cccs3)c3ccccc3)c(=O)[nH]c12` was -18.7%.
In the case of `CC(C)(C)NC(=O)C(=O)NCc1ccncc1`, the activity change, negative = inhibition was -2.72%.
On to `COc1ccc(CNC(=O)C2CCC(CNc3c(N4CCOCC4)c(=O)c3=O)CC2)cc1` (stereo not given), for which the activity change, negative = inhibition is -17.3%.
Consider `COc1ccc(O[C@H]2C=C[C@@H](c3ccccc3)O[C@@H]2CO/N=C/C[C@@H]2C=C[C@H](OC(C)=O)[C@@H](COC(C)=O)O2)cc1`, for which the activity change, negative = inhibition was -8.59%.
Regarding `Cc1ccccc1-n1c(C)cc(/C=N/NC(=O)c2ccc(CN3CCOCC3)cc2)c1C`, the activity change, negative = inhibition is -16.5%.
On to `CCOC(=O)c1sc(NC(=O)c2ccncc2)nc1C`, for which the activity change, negative = inhibition is -16.2%.
In the case of `COc1ccc(-c2cn(-c3ccc(OC)cc3)c(=S)[nH]2)cc1`, the Potency was 25.1 µM (active).
With `CC(C)C(=O)Nc1ccc(C(=O)NNC(=O)c2cccs2)cc1`, the activity change, negative = inhibition was -13.5%.
As to `COc1ccc(-n2c(C)cc(C(=O)CN3C(=O)NC4(CCc5ccccc54)C3=O)c2C)cc1` (stereo not given), the activity change, negative = inhibition is -8.92%.
Same read-out and setting: the value for `O=c1c2ccccc2c(-c2ccccc2)nn1Cc1ccccc1` was -16.5%; that for `Cc1c(Br)c([N+](=O)[O-])nn1CC(=O)Nc1sc2c(c1C(=O)OC(C)C)CCC(C)C2` (stereo not given) was -1.95%.
As for `COc1ccc(-c2nc(-c3ccccc3)oc2Nc2ccc3ccccc3c2)cc1`, the activity change, negative = inhibition was -1.48%.
Regarding `Cc1ccc(Cn2nnc3c(=O)n(CC(=O)N4CCCCC4)cnc32)cc1`, the activity change, negative = inhibition is -22%.
For `O=C1C=C(c2ccc(Cl)cc2)C(=O)N1Nc1ccccc1`, the Potency was 22.4 µM (active).
On to `c1ccc(-c2nnc3n2NC(c2ccc4c(c2)OCO4)S3)cc1` (stereo not given), for which the Potency was 14.1 µM (active).
`CCOC(=O)NCc1ccc2c(c1)OCO2`: the activity change, negative = inhibition was -9.86%.
Take `CCN(CC)c1ccc(/C=N/Nc2nc(C)cc(C)n2)c(O)c1`: the Potency was 20 µM (active).
With `COc1cc(C2CC(=O)N3CN(Cc4ccccc4)CSC3=C2C#N)ccc1OCc1ccccc1` (stereo not given), the Potency is 10 µM (active).
Take `O=C(Nc1ccc2c(c1)CCC2)c1cccc(S(=O)(=O)Nc2ccccc2Cl)c1`: the activity change, negative = inhibition was -11.7%.

These data come from PubChem BioAssay AID894 (National Center for Advancing Translational Sciences (NCATS), 2007).
